# Rv3671c protease – Rv3671c serine protease inhibitors, primary screen, biochemical, fluorescence polarization, M. tuberculosis H37Rv; P9WHR9; hit rate 0.048% among 320,000; inhibition, % at 5.96 µM; AID 2606, 2010; in the data active = inhibition above about 38%;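 note: extracellular domain of Rv3671c used as enzyme; 0% = enzyme with DMSO and 100% = no enzyme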
# Target sequence (P9WHR9 whole entry, looked up, the tested form may be a part): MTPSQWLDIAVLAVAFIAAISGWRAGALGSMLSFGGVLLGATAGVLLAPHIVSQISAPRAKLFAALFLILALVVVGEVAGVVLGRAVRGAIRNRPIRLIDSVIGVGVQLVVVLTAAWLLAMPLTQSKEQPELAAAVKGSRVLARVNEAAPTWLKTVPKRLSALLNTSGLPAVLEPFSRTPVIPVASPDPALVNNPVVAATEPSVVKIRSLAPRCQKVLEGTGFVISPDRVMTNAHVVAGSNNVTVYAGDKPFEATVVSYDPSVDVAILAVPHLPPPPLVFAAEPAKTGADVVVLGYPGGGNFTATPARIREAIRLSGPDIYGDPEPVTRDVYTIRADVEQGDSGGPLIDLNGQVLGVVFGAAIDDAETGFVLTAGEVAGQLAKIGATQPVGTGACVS
# FBA Mtb inh – Mtb FBA enzyme inhibitors, primary screen, biochemical, fluorescence, strain H37Rv; Fructose-bisphosphate aldolase (Mycobacterium tuberculosis (strain ATCC 25618 / H37Rv)), …; purified M. tuberculosis FBA, fluorescence read-out; inhibition, % at 1 µM; hit rate 2.3% among 360,000; AID 588726, 2011; in the data active = inhibition above about 27%;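 note: 0% = vehicle and 100% = reference inhibitor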
# UGM FP inh – M. tuberculosis UGM enzyme inhibitors, primary screen, biochemical, fluorescence polarization, single point. inhibition, % at 10 µM. hit rate 0.06% among 320,000. UDP-galactopyranose mutase (Mycobacterium tuberculosis (strain ATCC 25618 / H37Rv)), …. purified UGM, fluorescence polarization probe displacement; in the data active = inhibition above about 10%, passing the limit was not always enough
# RecA splice inh – Mtb RecA intein splicing inhibitors, primary screen, biochemical, fluorescence, HTS. Protein RecA (Mycobacterium tuberculosis (strain ATCC 25618 / H37Rv)), P9WHJ3. AID 2221, 2009. hit rate 0.75% among 290,000. cell-free RecA intein splicing. inhibition, % (test concentration not listed); in the data active = inhibition above about 30%;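 note: 0% = vehicle wells and 100% = reference inhibitor control wells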
# Mtb betalactam – beta-lactam sensitization of Mtb H37Rv, H37Rv | M. tuberculosis H37Rv growth with meropenem, percent inhibition | inhibition, % at 25 µM | hit rate 0.27% among 330,000 | AID 434955, 2010; call rule not given here;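 note: growth measured after seven days incubation then overnight dye step; 0% = bacteria only wells and 100% = bacteria with antibiotic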
# GDH-TPI inh – GDH-TPI coupling enzyme inhibitors, primary screen, artefact control for M. tuberculosis FBA inhibitor project, biochemical, absorbance, full deck; GDH-TPI coupled enzyme counterscreen, NADH absorbance; hit rate 1.2% among 360,000; inhibition, % at 4.8 µM; in the data active = inhibition above about 30%;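 note: 0% = DMSO wells and 100% = wells lacking the enzyme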
# * hit, by the source's call; . = not tested or not shown; + = active, no number. Rows were chosen to be rich in hits. Some 4% of all compounds tested hit in one or more screens of this group.
SMILES,Rv3671c protease,FBA Mtb inh,UGM FP inh,RecA splice inh,Mtb betalactam,GDH-TPI inh
O=C(Cc1ccc2ccccc2c1)NC(Cc1ccccc1)C(=O)O (centres undefined),.,0,.,.,.,3
CCn1c(C)cs/c1=N\S(=O)(=O)c1ccccc1,-5,0,1,-17,-5,-2
NN=C1C(=O)c2cccc3cccc1c23,.,1,.,.,.,10
NC1=NC(=O)/C(=C\C=C\c2ccccc2)S1,9,-4,2,-2,-5,29
Cc1cccc(C(=O)N(CCc2ccccc2)Cc2ccccc2)c1[N+](=O)[O-],-3,1,-2,13,-3,1
COc1ccc(-c2cc(=Nc3cccc(C(=O)O)c3)c3cc(C)ccc3o2)cc1,-1,+,0,10,4,22
Cc1cc(C(=O)N/N=C/c2c[nH]c3ccccc23)c(C)o1,-1,-3,0,0,6,8
COc1cc(/C=C2/NC(=O)N(Cc3ccccc3F)C2=O)cc(OC)c1O,-2,1,2,.,-1,11
CCOC(=O)c1sc(N2C(=O)C(O)=C(C(=O)c3ccco3)C2c2ccco2)nc1C (centres undefined),-13,0,-1,-1,5,7
Cc1ccc(/C=C(\C#N)C(=O)NC(C)c2ccccc2)o1 (centres undefined),-2,1,0,2,-2,33*
O=C(O)c1ccc(/C=C/c2nc3ccccc3c(=O)n2-c2ccc(Br)cc2)cc1,0,-4,-2,3,4,39*
Cc1cc(N/N=C/c2ccccc2)nc(N)n1,-6,1,-4,-4,-4,42*
Cc1noc(/C=C/N(C)C)c1S(=O)(=O)N1CCCC(C(=O)NCc2ccc(F)cc2)C1 (centres undefined),-20,.,-2,2,-6,.
C/C(=N\Nc1cccc(C(=O)O)c1)c1cc2ccccc2o1,8,-2,-2,.,2,48*
COc1cc(OC)c2c(=O)cc(-c3ccccc3)oc2c1,-12,16,0,1,7,15
COc1ccccc1-c1c(C)oc2c(CN3CCCCC3C)c(O)ccc2c1=O (centres undefined),9,145*,-2,0,-2,20
CCCCOc1ccc(C(=O)N/C(=C/C=C/c2ccccc2)C(=O)NC)cc1,-10,0,0,.,8,33*
N#C/C(=C/c1ccc2c(c1)OCO2)C(=O)Nc1ccc(O)cc1,-2,-1,-5,59*,-9,16
CCCCS/C(N)=N/N=C/c1cc(C)ccc1O,10,2,0,-8,100,41*
O=C(Nc1ccc(-c2nc3ccccc3o2)c(O)c1)c1cc(-n2cnnc2)ccc1Cl,-3,13,-2,.,8,43*
CC1=NN(c2ccc([N+](=O)[O-])cc2)C(=O)C1,.,-4,.,.,.,27
Cc1cccc(NC(=S)N/N=C/c2ccc(Cl)c([N+](=O)[O-])c2)c1,-4,-1,1,0,-6,30
NC(=O)CSc1nnc2ccc(-c3ccc(Cl)cc3)nn12,8,4,0,-3,-4,2
O=C(CN1C(=O)S/C(=C\c2ccc(C(=O)O)cc2)C1=O)Nc1ccccc1,6,0,6,0,-7,35*
CCN(/C=N/c1sc2c(c1C#N)CC(C)(C)NC2(C)C)CC,-1,2,-2,0,3,30
Cc1c(O)ccc2c3c(c(=O)oc12)CCCC3,-1,193*,0,.,84,12
COc1cc(CNC(=O)C2CCCC2)cc(OC)c1OC,-14,-1,1,-1,2,-3
Cc1cccc(NC2=C(Cl)C(=O)OC2OC(=O)c2ccco2)c1 (centres undefined),2,2,2,42*,80,1
